Pf growth 96h = inhibits malaria parasite growth, 96 h; Potency, µM (titrated, usually from 28.7 µM), without a hit: top-dose activity change, negative = inhibition, actives largely listed as inhibitors; 320,000 tested, 6.9% active; P. falciparum luciferase reporter growth, 96 h; AID 504834; note: potency is the fitted concentration of half-maximal effect; % is set by controls: 0 for no effect and ±100 for the full control effect
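Plates of compound plus infected erythrocytes (2% hematocrit, 0.05% parasitemia final) incubate 96 hours, 37 C, 5% CO2. Detection reagent added; reduced luminescence from the parasites' luciferase reporter flags inhibition.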
Shiga inhibitor = Shiga toxin inhibition. Vero cells, Shiga toxin protein synthesis inhibition reporter. inhibition, % at 38.7 µM. 290,000 tested, 9.2% active; in the data active = inhibition mostly above about 28%, no sharp cut-off; inactive = mostly below about 43%; note: 0% is about no effect
FBPA Giardia inh = inhibitors of Giardia lamblia fructose-1,6-bisphosphate aldolase. A8B2U2. purified Giardia FBPA. Potency, µM (highest dose often 59.6 µM), inactives show at the highest dose activity, negative = inhibition, hits mostly inhibitors. 290,000 tested, 0.71% active. AID 2451; note: potency is the fitted concentration of half-maximal effect; % is set by controls: 0 for no effect and ±100 for the full control effect; nearly all actives have a fitted effect of over 55% in size
Target sequence (A8B2U2 whole entry, looked up): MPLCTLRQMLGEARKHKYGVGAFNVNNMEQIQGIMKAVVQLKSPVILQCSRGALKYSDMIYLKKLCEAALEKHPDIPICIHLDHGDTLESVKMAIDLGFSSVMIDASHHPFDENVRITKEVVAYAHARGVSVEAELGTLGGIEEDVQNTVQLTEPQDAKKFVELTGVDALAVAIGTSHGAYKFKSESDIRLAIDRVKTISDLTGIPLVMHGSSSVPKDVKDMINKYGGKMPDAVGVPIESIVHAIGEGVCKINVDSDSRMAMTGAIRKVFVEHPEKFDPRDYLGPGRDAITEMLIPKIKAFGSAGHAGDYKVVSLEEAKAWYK
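Giardia FBPA (40 nM reagent) was preincubated 10 min at RT with compound (up to 57.5 uM final), then substrate plus GAPDH/TPI/NAD/arsenate coupling system with diaphorase/resazurin was added; resorufin fluorescence (525/598 nm) was read after 20 min.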
NS1 function inh = inhibitors of influenza NS1 protein function; Potency, µM (highest dose often 46.1 µM), without a hit: at the top dose activity, positive = more growth; 270,000 tested, 0.4% active; calls by dose curve; note: potency is the fitted concentration of half-maximal effect; actives are rising curves; nearly all actives have a fitted effect of over 50% in size
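S. cerevisiae expressing influenza A NS1, grown in glucose, washed, then diluted 1:100 into pH 6.0 -URA galactose medium with 23 nl compound. Growth recovery read as OD600; NS1-free strain serves as control.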
Pf growth 48h = inhibits P. falciparum growth in the first generation, 48 h. P. falciparum luciferase growth in erythrocytes, 48 h. Potency, µM (doses to about 28.7 µM), for the others: at the top dose activity change, negative = inhibition, hits mostly inhibitors. 310,000 tested, 5.9% active; note: potency is the fitted concentration of half-maximal effect; % is set by controls: 0 for no effect and ±100 for the full control effect
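Luminescence readout; reporter = integrated firefly luciferase in P. falciparum. RBC culture at 2% hematocrit, 0.1% parasitemia final, 37 C/5% CO2; decreased signal taken as growth inhibition.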
CHX counter = affects cycloheximide protein synthesis inhibition readout, counter-screen. cell reporter, cycloheximide protein synthesis inhibition counterscreen. AID 2314. max response, %. 300,000 tested, 12% active; in the data active = max response mostly above about 13%, no sharp cut-off; inactive = mostly below about 14%; note: read at 38.3 µM for the half of the compounds with a filed dose; 0% is about no effect
The depositor's hits bear a star. Rows were chosen to be rich in hits. Some 21% of all compounds tested hit in one or more screens of this group. Unless noted, calls come from the whole dose curve; as a rule, active = well fitted curve in the direction sought with a large enough effect; inconclusive = small, poorly fitted or top-dose-only effect, or another doubt; inactive = no such curve, though single readings can be large; an effect the other way counts as inactive or inconclusive.

What do the screens show for `Oc1ccccc1-c1nc(NCc2cccnc2)c2ccccc2n1`?
Pf growth 96h: inconclusive; Shiga inhibitor: 24; FBPA Giardia inh: -4%; NS1 function inh: -1%; Pf growth 48h: 15µM*; CHX counter: 10

What do the screens show for `COc1cc(C(=O)NCC(=O)N/N=C/c2cccc(OC(=O)c3ccco3)c2)cc(OC)c1OC`?
Pf growth 96h: inconclusive; Shiga inhibitor: 56; FBPA Giardia inh: -5%; Pf growth 48h: 16%; CHX counter: 15*

Results for Cc1[nH]c2ccccc2c1/C=N\NC(=O)c1ccco1 ?
Pf growth 96h: -14%; Shiga inhibitor: 57*; NS1 function inh: 0%; Pf growth 48h: 8%; CHX counter: 30*

Results for CCOCCCNc1ccc(N2C(=O)CCCC2=O)cc1[N+](=O)[O-] ?
Pf growth 96h: 13%; Shiga inhibitor: -7; FBPA Giardia inh: -4%; NS1 function inh: 5%; Pf growth 48h: 18%; CHX counter: -2

What do the screens show for `CC1(C)CC(=O)C2=C(C1)Nc1ccccc1NC2c1cccc(F)c1` (configuration not stated)?
Pf growth 96h: -11%; Shiga inhibitor: -15; FBPA Giardia inh: 4%; NS1 function inh: 11%; Pf growth 48h: -23%; CHX counter: -3

What do the screens show for `O=C(CSc1nc2ccccc2o1)NCC(=O)c1ccccc1`?
Pf growth 96h: -9%; Shiga inhibitor: 11; FBPA Giardia inh: -4%; NS1 function inh: -5%; Pf growth 48h: 19%; CHX counter: 15

How did S=C(Nc1ccccn1)NC1CCCC1 do in these assays?
Pf growth 96h: 14%; Shiga inhibitor: -5; FBPA Giardia inh: -13%; NS1 function inh: -10%; Pf growth 48h: -5%; CHX counter: 7

How did Fc1ccccc1CSc1nc2ncc(Br)cc2[nH]1 do in these assays?
Pf growth 96h: 13µM*; Shiga inhibitor: 27; FBPA Giardia inh: -28%; NS1 function inh: -6%; CHX counter: 22*

Results for O=C(NC1CCCC1)c1cccc2c1C(=O)c1ccc(/C=C/c3ccccc3)cc1S2(=O)=O ?
Pf growth 96h: 1.9µM*; Pf growth 48h: inconclusive

Results for Cc1sc2nc(C3CCCCC3)nc(SCC(=O)N3CC(=O)Nc4ccccc43)c2c1C ?
Pf growth 96h: 4.7µM*; Shiga inhibitor: -11; FBPA Giardia inh: -1%; NS1 function inh: 27%; Pf growth 48h: inconclusive; CHX counter: 6

How did NC(CSCSCC(N)C(=O)O)C(=O)O (configuration not stated) do in these assays?
FBPA Giardia inh: 1%

Results for Cc1cc(C)cc(NC(=O)Nc2ccc(Cl)cn2)c1 ?
Pf growth 96h: inconclusive; Shiga inhibitor: 1; FBPA Giardia inh: 1%; NS1 function inh: -3%; Pf growth 48h: 33%; CHX counter: -2

How did O=C(CN1CCN(CCN2C(=O)c3cccc4cccc(c34)C2=O)CC1)c1ccc(F)cc1 do in these assays?
Pf growth 96h: 1µM*; Shiga inhibitor: 17; FBPA Giardia inh: -17%; NS1 function inh: 16%; Pf growth 48h: 15µM*; CHX counter: 5

Results for CCOC(=O)c1sc2nc(NC(=O)COc3ccccc3)sc2c1C ?
Pf growth 96h: 1.7µM*; Shiga inhibitor: 0; FBPA Giardia inh: 5%; NS1 function inh: -5%; CHX counter: 1

What do the screens show for `O=C(Nc1ccc(F)cc1Cl)C1CCN(C(=O)Nc2ccccc2)CC1`?
Pf growth 96h: 13%; Shiga inhibitor: 24; NS1 function inh: 6%; Pf growth 48h: 6%; CHX counter: 7

Results for CCOc1ccccc1NC(=O)CCn1ccnc1 ?
Pf growth 96h: 33%; Shiga inhibitor: -3; FBPA Giardia inh: -4%; NS1 function inh: -3%; Pf growth 48h: 37%; CHX counter: 1

What do the screens show for `O=C(Nc1ccc(Cl)cn1)Nc1ccccc1F`?
Pf growth 96h: 165%; Shiga inhibitor: 53*; FBPA Giardia inh: 3%; NS1 function inh: 1%; Pf growth 48h: 160%; CHX counter: 18

How did CC1CC(C)CN(CCCNC(=O)CCNC(=O)Cn2ccc3ccccc3c2=O)C1 (configuration not stated) do in these assays?
Pf growth 96h: 5.2µM*; Shiga inhibitor: 30; FBPA Giardia inh: 4%; NS1 function inh: 5%; CHX counter: -2
